In ChEMBL document CHEMBL3988442, “University of Dundee, Small-Polar-MMV Screening Library” (2021):

What was measured:
[1] = molecular target: T1, Aspartate--tRNA(Asp/Asn) ligase (Mycobacterium tuberculosis (strain ATCC 25618 / H37Rv)) (UniProt P9WFW3); assay: Assay for Asp RNA synthetase-1 from Mycobacterium tuberculosis; assay type: functional; design: scale not given: direction of the effect not stated beside the values; details: 30 µM; note: in the data most compounds retested in dose-response had high values
T1 sequence (whole entry): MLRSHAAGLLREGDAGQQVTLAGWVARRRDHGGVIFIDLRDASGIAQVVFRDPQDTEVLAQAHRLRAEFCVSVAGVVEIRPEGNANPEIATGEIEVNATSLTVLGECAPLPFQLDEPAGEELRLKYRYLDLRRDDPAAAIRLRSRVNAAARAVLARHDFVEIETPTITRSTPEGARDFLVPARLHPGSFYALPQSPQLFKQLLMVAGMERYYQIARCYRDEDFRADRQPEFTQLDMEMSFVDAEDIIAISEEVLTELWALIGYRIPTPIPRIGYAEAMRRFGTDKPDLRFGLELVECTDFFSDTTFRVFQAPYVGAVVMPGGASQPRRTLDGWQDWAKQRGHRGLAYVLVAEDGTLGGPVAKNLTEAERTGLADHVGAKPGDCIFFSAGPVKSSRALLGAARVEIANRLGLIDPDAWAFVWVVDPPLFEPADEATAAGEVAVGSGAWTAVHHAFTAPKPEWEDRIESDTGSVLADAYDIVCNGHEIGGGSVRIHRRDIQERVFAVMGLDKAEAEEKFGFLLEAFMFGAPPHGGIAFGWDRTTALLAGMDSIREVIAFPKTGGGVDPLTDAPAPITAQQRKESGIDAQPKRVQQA

[2] = molecular target: Shiga toxin 2 (Escherichia coli O157:H7) (UniProt P09385+P09386); assay: E. coli 0.157:H7 Shiga Toxin SOP - stx2 screening assay; assay type: functional; design: scale not given: direction of the effect not stated beside the values; details: 30 µM

SMILES | Percent Effect [1] [%] | Percent Effect [2] [%]
Cc1nn(C)c2c(NCc3cccnc3)nc(C3CC3)nc12 | 8.74 | -7.86
CCOCCn1nc(C)cc1C(=O)N1CCN(C(C)C)C(CC)C1 (configuration not stated) | -1.08 | 10.1
O=C1CN(Cc2ccc(-c3ccccc3C(=O)O)cc2)CCN1 | 5.6 | 43.1
Fc1cccnc1OC[C@@]12CCO[C@@H]1CCN(CC1CCOCC1)C2 | 0.353 | 1.39
CCC(=O)N1CCC(Cc2ccccc2-c2ccccc2)(C(N)=O)C1 (configuration not stated) | -7.87 | 6.14
CCc1ncc2c(n1)CN(CC(=O)Nc1ccc(Cl)cn1)CC2 | 0.367 | -9.49
COCCN1CCN(C(C)C(=O)Nc2ccnn2C(C)C)CC1 (configuration not stated) | 0.69 | -2.27
O=C(Cc1cccnc1)N1CCC2(CC1)CCN(C1CCOCC1)C2 | 1.28 | -40.8
Cc1ccc(C#N)cc1NC(=O)NC1CCCN(c2ncccn2)C1 (configuration not stated) | 1.97 | -2.85
c1cncc(-c2ccc3c(c2)C2(CC3)CCN(c3nncs3)CC2)c1 | 1.44 | -7.47
Cc1nn(C)c(Cl)c1C(=O)NCC(c1ccsc1)N(C)C (configuration not stated) | -6.11 | -7.76
O=C(c1cscn1)N1C[C@@H]2[C@@H](C1)OCC(=O)N2CC1CCCC1 | 4.1 | -48.6
O=C(Cc1ccccn1)N1CCC2(CC1)CC(Oc1ccccn1)CO2 (configuration not stated) | -3.87 | -3.37
Cn1cc(-c2cnc(N3CCOCC3)nc2)cc1C(=O)O | -4.12 | 9.97
O=C(c1cc(F)ccc1F)C1CCN(C(=O)c2ccccn2)CC1 | -3.52 | 18.1
O=C([C@H]1C[C@H]2OCC[C@H]2N(CCc2ccccc2)C1)N1CCCCO1 | 0.871 | 6.49
